# Laboratory results: PubChem BioAssay (NCATS)
# “And” between values parts separate entries of the source, which are not always exact repeats. Equal values may be shown once. Results filed as inconclusive are left out. The source holds several records for some structures; these can differ, active in one and inactive in another. The source made the active and inactive calls. Calls follow the shape of the dose curve; as a rule, active = well fitted inhibition curve with a large enough effect; inconclusive = small, poorly fitted or top-dose-only effect; inactive = flat fitted curve, though single readings scatter.
# Assay: Primary qHTS for inhibitors of nuclear receptor binding SET domain protein 2 (NSD2) in an isogenic RCH-ACV NSD2 p.E1099K mutant (9B) (AID 1645876); also: nearly all actives have a fitted effect of over 70% in size
# Conditions: RCH-ACV (leukaemia line) NSD2 E1099K (9B) viability, CellTiter-Glo, 72 h; series mostly up to 44.9 µM; activity change, negative = viability loss: at the top concentration
# % is scaled to controls: 0 for no effect and ±100 for the full control effect; potency is read from the fitted curve at half-maximal effect.
SMILES,Potency,"activity change, negative = viability loss",outcome
CC(C)[C@H](CO)Nc1nc(Nc2ccc(C(=O)O)c(Cl)c2)c2ncn(C(C)C)c2n1,inactive,,
Cn1c(N2CCCCS2(=O)=O)nc(C(=O)NCc2ccc(F)cc2)c(O)c1=O,,-1.28% (inactive),
CN(C)Cc1ccc(-c2nc3cccc4c3n2CCNC4=O)cc1,11.8 µM (active),,
c1cc(-c2sc(-c3ccncc3)c(-c3ccncc3)c2-c2ccncc2)ccn1,,-5.94% (inactive),
O=c1cc(N2CCOCC2)oc2c(-c3cccc4c3sc3ccccc34)cccc12,3.32 µM (active),,
CC(C)n1nc(-c2ccc3oc(N)nc3c2)c2c(N)ncnc21,36.5 nM (active) and 29.5 nM (active),,
COc1ncc(-c2ccc3nccc(-c4ccnnc4)c3c2)cc1NS(=O)(=O)c1ccc(F)cc1F,1.3 nM (active) and 8.3 nM (active),,
CC(C)n1cnc2c(NCCCCCCNC(=O)OC(C)(C)C)nc(NCCO)nc21,14.8 µM (active),,
COC1CCC(N(C(=O)C2CCC(C)CC2)c2cc(C3=CCCCC3)sc2C(=O)O)CC1 (stereo not given),,-9.93% (inactive),
O=c1cc(-c2cccc3c2Sc2ccccc2S3)oc(N2CCOCC2)c1,11.6 µM (active) and 14.8 µM (active),,
CNC1CCC(N(Cc2cccc(-c3ccncc3)c2)C(=O)c2sc3c(F)ccc(F)c3c2Cl)CC1 (stereo not given),8.33 µM (active) and 8.17 µM (active),,
CC(=O)Nc1ccc([C@H](C)C(=O)Nc2ncc(C(C)C)s2)cc1,2.63 µM (active),,
N[C@@]1(C(=O)O)CS(=O)(=O)[C@H]2[C@H](C(=O)O)[C@H]21,,,inactive
NC(=O)[C@@H](CCC(F)(F)F)N(Cc1ccc(-c2ncon2)cc1F)S(=O)(=O)c1ccc(Cl)cc1,23.5 µM (active),,
CC#CCn1c(N2CCC[C@@H](N)C2)nc2c1c(=O)n(Cc1nc(C)c3ccccc3n1)c(=O)n2C,,-5.03% (inactive),
CC(C)(C)COc1ccc(-n2cc(C(=O)O)cn2)cc1C#N,,-62.9% (inactive),
Clc1cc(Cl)cc(CNc2ncncc2-c2ccc3c(c2)OCO3)c1,13.2 µM (active),,
Cc1ccn(-c2ccc(-c3ncco3)cc2)c(=O)c1-c1ccc2nc(N)ncc2c1,5.9 µM (active),,

SMILES,Potency,"activity change, negative = viability loss",outcome
CO[C@H]1C(=O)[C@]2(C)[C@@H](OC)C[C@H]3OC[C@@]3(OC(C)=O)[C@H]2[C@H](OC(=O)c2ccccc2)[C@]2(O)C[C@H](OC(=O)[C@H](O)[C@@H](NC(=O)OC(C)(C)C)c3ccccc3)C(C)=C1C2(C)C,0.003 µM (active),,
CC(C)=CC[C@@H](O)C1=CC(=O)c2c(O)ccc(O)c2C1=O,23.5 µM (active),,
O=C(NC1CCOCC1)c1ccc(-c2cc(-c3cn[nH]c3-c3ccccn3)ccn2)cc1,,-3.25% (inactive),
CN(C)Cc1cccc(N=C(c2ccccc2)c2c(O)[nH]c3cc(C(=O)N(C)C)ccc23)c1,16.6 µM (active),,
Cc1ccc(C(=O)Nc2cccc(C(F)(F)F)c2)cc1Nc1nc(-c2cccnc2)nc2c1cnn2C,,-3.08% (inactive),
O=c1c(O)c(-c2ccc(O)cc2)oc2cc(O)cc(O)c12,23.5 µM (active),,
COc1ccc(-n2c(C)c([N+](=O)[O-])c3ccc(O)cc32)cc1,,-3.02% (inactive),
CC1CCC(C(=O)N(c2cc(C#CC(C)(C)C)sc2C(=O)O)C2CCC(O)CC2)CC1 (stereo not given),20.9 µM (active),,
CC1(C)CCC(CN2CCN(c3ccc(C(=O)NS(=O)(=O)c4ccc(NCC5CCOCC5)c([N+](=O)[O-])c4)c(Oc4cnc5[nH]ccc5c4)c3)CC2)=C(c2ccc(Cl)cc2)C1,11.2 µM (active) and inactive,,
O=C1C(Cl)=C(NCCN2CCOCC2)C(=O)c2ncccc21,7.42 µM (active),,
COc1ccc(-c2nc(N3CCOCC3)c3sc(CN(C)c4ncc(C(=O)NO)cn4)cc3n2)cn1,7.3 nM (active) and 29.5 nM (active),,
COc1cc(Nc2ncc(F)c(Nc3ccc4c(n3)NC(=O)C(C)(C)O4)n2)cc(OC)c1OC,817 nM (active) and 4.61 µM (active),,
CC(C)C(C)C=CC(C)C1CCC2C3=CC=C4CC(O)CCC4(C)C3CCC21C (stereo not given),,1.14% (inactive),
CC(C)C(=O)Oc1ccc(CO)cc1[C@H](CCN(C(C)C)C(C)C)c1ccccc1,,-8.51% (inactive),
N[C@H](CSC(c1ccccc1)(c1ccccc1)c1ccccc1)C(=O)O,,-5.14% (inactive),
NS(=O)(=O)c1ccc(NC2=CC(=O)c3ccccc3C2=O)cc1,,-15.1% (inactive),
CNC(=O)c1ccc2cc(C3(O)CCn4cncc43)ccc2c1 (stereo not given),,-4.12% (inactive),
